Data on 8 molecules can be found in PubChem BioAssay (NCI).

Structures are written as SMILES. About 83,000 compounds went through this panel and 20% of them were active in at least one assay; those are over-represented in the sample as a whole.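 For each line, cells grew in 96-well plates with the test compound present at a single concentration for 48 hours.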 Values without a mark were called inactive. Activity calls are given as the source filed them. How the source made its calls: active means growth percent below 10; inactive means the rest.

Some test systems named below: SR leukemia; RPMI-8226 leukemia; OVCAR-8 ovarian; OVCAR-5 ovarian; OVCAR-4 ovarian; SK-OV-3 ovarian; IGROV1 ovarian; OVCAR-3 ovarian; HS 578T breast; NCI/ADR-RES ovarian; T-47D breast; BT-549 breast; MDA-MB-435 melanoma; SW-620 colon; MCF7 breast; HCT-116 colon; HCC-2998 colon; KM12 colon.
Holding throughout (experiment): NCI-60 one-dose screen, 48 h (100 = growth as untreated, 0 = no growth, -100 = all killed)
Holding throughout (settings): 10 µM unless noted

`CCN(CC)c1ccc2c(c1)Oc1nc(N)c(C#N)c(N)c1C2Sc1ccc(C)cc1` (centres undefined): the growth in the assay with SR leukemia was -22% (active); in the assay with RPMI-8226 leukemia it was -22.9% (active); with OVCAR-8 ovarian it was -57.9% (active); with OVCAR-5 ovarian it was -88.6% (active); in the assay on OVCAR-4 ovarian, -96.7% (active); with SK-OV-3 ovarian, -89.3% (active). Also, the growth was -87.4% (active) in the assay with IGROV1 ovarian; -54% (active) in the assay with OVCAR-3 ovarian; -18.8% (active) with HS 578T breast; -17.9% (active) with NCI/ADR-RES ovarian; -41.8% (active) in the assay on T-47D breast; 58.8% with BT-549 breast. Also, the growth in the assay on MDA-MB-435 melanoma was -95.5% (active); in the assay with SW-620 colon it was -62.5% (active); in the assay with MCF7 breast it was -70.7% (active); with HCT-116 colon, -80.2% (active); in the assay on HCC-2998 colon, -90.2% (active); in the assay on KM12 colon, -48.8% (active).

Consider `NC(N)=Nc1ccc(Oc2cccc(NC(N)=Nc3ccc(Br)cc3)c2)cn1`, for which the growth in the assay on SR leukemia was 34.5%; in the assay with RPMI-8226 leukemia, 51.4%; in the assay on OVCAR-8 ovarian, 68.1%; with OVCAR-5 ovarian, 66.7%; with OVCAR-4 ovarian, 71%; with SK-OV-3 ovarian, 73.6%. The growth with IGROV1 ovarian was 37.9%; in the assay with OVCAR-3 ovarian it was 64.9%; with HS 578T breast it was 44.2%; in the assay on NCI/ADR-RES ovarian it was 100%; in the assay on T-47D breast, 37.8%; in the assay on BT-549 breast it was 99.2%. Also, the growth in the assay with MDA-MB-435 melanoma was 72.7%; with SW-620 colon it was 76%; with MCF7 breast, 10.8%; in the assay with HCT-116 colon it was 69.2%; with HCC-2998 colon it was 79.3%; in the assay on KM12 colon it was 66.5%.

Consider `CC(=O)c1ccc(Nc2nc(SCC(C)C)nc(-c3ccc(F)cc3)c2C#N)cc1`, for which the growth in the assay on SR leukemia was 102%; in the assay on RPMI-8226 leukemia, 118%; with OVCAR-8 ovarian it was 101%; in the assay with OVCAR-5 ovarian, 113%; with OVCAR-4 ovarian it was 115%; in the assay with SK-OV-3 ovarian it was 114%. Besides, the growth was 111% in the assay on IGROV1 ovarian; 115% in the assay on OVCAR-3 ovarian; 122% in the assay with HS 578T breast; 110% in the assay on NCI/ADR-RES ovarian; 106% in the assay with T-47D breast; 110% with BT-549 breast. In addition, the growth in the assay with MDA-MB-435 melanoma is 111%; with SW-620 colon, 110%; with MCF7 breast, 114%; with HCT-116 colon, 108%; in the assay with HCC-2998 colon it was 119%; in the assay with KM12 colon, 104%.

As for `CCO/C=N/C1=C(C#N)C(c2ccc(Cl)cc2)c2sc3c(C)cccc3c2O1` (centres undefined), the growth is 12.2% with SR leukemia; 7.03% (active) with RPMI-8226 leukemia; 28% with OVCAR-8 ovarian; 27.9% with OVCAR-5 ovarian; 64.3% with OVCAR-4 ovarian; 59.4% in the assay with SK-OV-3 ovarian. The growth with IGROV1 ovarian is 26.6%; in the assay on OVCAR-3 ovarian it was -30.6% (active); with HS 578T breast, 18.9%; in the assay with NCI/ADR-RES ovarian it was 11.7%; in the assay with T-47D breast it was 33.5%; in the assay on BT-549 breast, 38.8%. For the same molecule, the growth with MDA-MB-435 melanoma is -49.6% (active); with SW-620 colon, 26.5%; in the assay with MCF7 breast, 14.5%; with HCT-116 colon, 14.8%; in the assay on HCC-2998 colon it was 9.57% (active); in the assay on KM12 colon, 15.2%.

Regarding `CCCCCc1ccc(S(=O)(=O)Nc2cc(-c3csc(NC(=O)CN4CCN(C)CC4)n3)ccc2N2CCN(C)CC2)cc1`, the growth was -40.7% (active) in the assay on SR leukemia; -28.5% (active) with RPMI-8226 leukemia; 19.5% in the assay with OVCAR-8 ovarian; 18.4% with OVCAR-5 ovarian; -44.3% (active) in the assay on OVCAR-4 ovarian; 18.2% in the assay on SK-OV-3 ovarian. Also, the growth with IGROV1 ovarian was 7.21% (active); with OVCAR-3 ovarian it was -34.7% (active); in the assay with HS 578T breast, -24.3% (active); in the assay on NCI/ADR-RES ovarian, 19.1%; in the assay with T-47D breast, -49.9% (active); in the assay on BT-549 breast, 77.5%. Besides, the growth in the assay with MDA-MB-435 melanoma was -78.6% (active); in the assay on SW-620 colon, -55.1% (active); in the assay on MCF7 breast, -85.9% (active); with HCT-116 colon it was -70.9% (active); with HCC-2998 colon it was -25.2% (active); in the assay with KM12 colon it was 38.9%.

In the case of `NC(N)=Nc1ccc(Oc2cccc(Oc3ccc(Cl)c(C(F)(F)F)c3)c2)cn1`, the growth is -58.9% (active) in the assay with SR leukemia; -49.5% (active) in the assay on RPMI-8226 leukemia; -50.8% (active) with OVCAR-8 ovarian; -74.5% (active) in the assay with OVCAR-5 ovarian; -76.8% (active) with OVCAR-4 ovarian; 75.8% in the assay with SK-OV-3 ovarian. The growth was -81.7% (active) with IGROV1 ovarian; -95% (active) with OVCAR-3 ovarian; 79.8% with HS 578T breast; -6.8% (active) in the assay with NCI/ADR-RES ovarian; 8.88% (active) in the assay on T-47D breast; 73.9% with BT-549 breast. In addition, the growth was -86.8% (active) with MDA-MB-435 melanoma; -76.7% (active) in the assay on SW-620 colon; -70.6% (active) with MCF7 breast; -91.5% (active) in the assay with HCT-116 colon; -80.6% (active) in the assay with HCC-2998 colon; -89.6% (active) in the assay with KM12 colon.

As for `CC1(C)CC[C@]2(C(=O)N3CCOCC3)CC[C@]3(C)C(=CC[C@@H]4[C@@]5(C)C/C(=C/c6ccco6)C(=O)C(C)(C)[C@@H]5CC[C@]43C)[C@@H]2C1`, the growth in the assay on SR leukemia was 44.6%; in the assay with RPMI-8226 leukemia, 55.6%; in the assay with OVCAR-8 ovarian, 91.3%; in the assay on OVCAR-5 ovarian it was 96.8%; in the assay with OVCAR-4 ovarian, 60.9%; in the assay with SK-OV-3 ovarian it was 109%. The growth in the assay with IGROV1 ovarian was 86.7%; in the assay with OVCAR-3 ovarian, 86.9%; in the assay on HS 578T breast, 83.5%; in the assay with NCI/ADR-RES ovarian, 96.6%; in the assay with T-47D breast it was 75.7%; in the assay on BT-549 breast, 97.4%. For the same molecule, the growth with MDA-MB-435 melanoma was 88.7%; in the assay on SW-620 colon, 74.1%; with MCF7 breast, 64%; in the assay with HCT-116 colon, 62.1%; in the assay on HCC-2998 colon, 103%; in the assay on KM12 colon, 95.7%.

For `COc1ccccc1-n1cc(C#N)c(N)c1C(=O)c1ccc(C)cc1`, the growth with SR leukemia was 49.4%; with RPMI-8226 leukemia, 99.7%; with OVCAR-8 ovarian, 95%; with OVCAR-5 ovarian it was 103%; in the assay on OVCAR-4 ovarian, 103%; in the assay with SK-OV-3 ovarian it was 93.5%. For the same molecule, the growth was 84.6% in the assay with IGROV1 ovarian; 94.6% with OVCAR-3 ovarian; 85.6% in the assay with HS 578T breast; 60.2% in the assay with NCI/ADR-RES ovarian; 82.1% in the assay on T-47D breast; 83.9% with BT-549 breast. Further, the growth in the assay with MDA-MB-435 melanoma is 5.3% (active); in the assay with SW-620 colon it was 52.4%; in the assay on MCF7 breast it was 51.3%; in the assay on HCT-116 colon, 76.8%; in the assay on HCC-2998 colon, 80.9%; in the assay with KM12 colon it was 59.6%.
